Source: PubChem (National Center for Advancing Translational Sciences (NCATS))
Rows were chosen to be rich in hits. Some 19% of all compounds tested hit in one or more screens of this group.
S-ASM inh = Inhibitors of Secretory Acid Sphingomyelinase (S-ASM): qHTS | placental ASM, HMU-PC fluorogenic substrate, 60 min | Potency, µM (doses to about 57.5 µM), for the others: top-dose activity change, negative = inhibition, hits mostly inhibitors | actives 0.006% (n = 340,000) | AID 504937, 2011; further: potency means the concentration at half of the fitted maximal effect
Target sequence (P17405 47-631 limits assumed): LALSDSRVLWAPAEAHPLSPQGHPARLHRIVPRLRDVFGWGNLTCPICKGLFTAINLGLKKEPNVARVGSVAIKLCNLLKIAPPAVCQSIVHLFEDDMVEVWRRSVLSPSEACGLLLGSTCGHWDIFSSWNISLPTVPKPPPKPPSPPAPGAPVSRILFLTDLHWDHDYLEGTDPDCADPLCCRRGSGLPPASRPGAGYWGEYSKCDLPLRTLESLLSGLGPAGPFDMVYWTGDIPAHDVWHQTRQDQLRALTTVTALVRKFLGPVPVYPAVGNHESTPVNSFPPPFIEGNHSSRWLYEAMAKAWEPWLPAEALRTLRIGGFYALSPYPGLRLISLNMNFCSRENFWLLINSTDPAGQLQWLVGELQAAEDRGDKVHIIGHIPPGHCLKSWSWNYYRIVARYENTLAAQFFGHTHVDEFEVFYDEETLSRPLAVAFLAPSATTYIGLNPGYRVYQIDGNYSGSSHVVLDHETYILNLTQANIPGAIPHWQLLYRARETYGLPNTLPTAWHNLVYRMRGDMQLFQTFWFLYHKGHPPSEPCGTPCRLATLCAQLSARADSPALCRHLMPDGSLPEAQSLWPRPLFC
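Human placenta-derived ASM preincubated with compound 10 min at room temperature, then reacted with 9 uM (final) fluorogenic HMU-PC substrate for 60 min at 37 C. Stop solution raises pH to 10; fluorescence read at Ex 386/Em 447 nm.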
DT40 TDP1 no CPT = qHTS for Inhibitors of human tyrosyl-DNA phosphodiesterase 1 (TDP1): qHTS in cells in absence of CPT; DT40 Tdp1-/- hTDP1 cells, no CPT, ATP luminescence, 48 h; Potency, µM (titrated, usually from 46.2 µM), inactives show at the highest dose activity change, negative = growth inhibition, actives largely listed as inhibitors; actives 15% (n = 420,000); AID 686978, 2013; further: potency means the concentration at half of the fitted maximal effect; on the % scale 0 is the no-effect control and ±100 the full control effect; nearly all actives have a fitted effect of over 55% in size
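Compound effects on proliferation are scored in DT40 Tdp1-/-;hTDP1 cells in the absence of CPT. ATP levels (CellTiter-Glo luminescence) are recorded after a ≥48 hr, 37 °C incubation.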
DT40 TDP1 CPT = qHTS for Inhibitors of human tyrosyl-DNA phosphodiesterase 1 (TDP1): qHTS in cells in presence of CPT | AID 686979, 2013 | Potency, µM (top dose mostly 46.2 µM), inactives show at the highest dose activity change, negative = growth inhibition, usual class: inhibitors | actives 12% (n = 420,000) | chicken DT40 Tdp1-/-;hTDP1 cells + 20 nM CPT, ATP luminescence, 48 h; further: potency means the concentration at half of the fitted maximal effect; on the % scale 0 is the no-effect control and ±100 the full control effect; nearly all actives have a fitted effect of over 55% in size
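Chicken DT40 Tdp1-/- cells complemented with human TDP1, 400 cells/well, exposed to compounds plus 20 nM camptothecin for at least 48 h at 37 C; viability read as ATP content by CellTiter-Glo luminescence.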
TGFb inhibitor = qHTS for Inhibitors of TGF-b; HepG2 CAGA-GFP TGF-b/SMAD3 reporter, GFP fluorescence, 18 h; TGF-beta stimulated, 500 pg/mL final; Potency, µM (doses to about 46.1 µM), without a hit: top-dose activity, negative = inhibition, usual class: inhibitors; actives 1.2% (n = 410,000); AID 588855, 2011; further: potency means the concentration at half of the fitted maximal effect; on the % scale 0 is the no-effect control and ±100 the full control effect; nearly all actives have a fitted effect of over 65% in size
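Per well, imaged GFP fluorescence of HEPG2 CAGA-GFP cells gives the signal; cells get compound, then TGF-beta (500 pg/mL final), 18 h at 37 degrees C; %Activity versus -TGF-beta and +DMSO controls.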
HepG2 tox = qHTS for Inhibitors of TGF-b: Cytotox Counterscreen. Potency, µM (series often up to 46.1 µM), inactives show at the top dose activity change, negative = cytotoxicity, usual class: cytotoxic. AID 588856, 2011. HepG2 CAGA-GFP viability, ATP luminescence, 18 h. actives 0.76% (n = 410,000); further: potency means the concentration at half of the fitted maximal effect
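CellTiter-Glo luminescence gave cytotoxicity after 18 hours at 37 degrees C. The cells were HepG2 CAGA-GFP in 1% FBS DMEM, stimulated with 500 pg/mL TGF-beta after compound addition. %Activity was normalised to no-cell wells (complete cell-killing) and DMSO (no toxicity), and curves were fitted and classified.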
IL-1B inflam inh = qHTS for Inhibitors of Inflammasome Signaling: IL-1-beta AlphaLISA Primary Screen; THP-1 LPS/ATP IL-1B secretion, AlphaLISA, 16 h; hits give low values; activity change, % at 57.5 µM; actives 4.7% (n = 360,000); AID 743279, 2014; in the data active means activity change below about -50%; inconclusive means mostly about -30% to -49%; further: on the % scale 0 is the no-effect control and ±100 the full control effect
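Secreted IL-1B measured by AlphaLISA bead assay after 16 h compound exposure of THP-1 cells; compounds (final up to 57.5 uM) added 1 h before LPS (250 ng/mL) and ATP (1.25 mM) stimulation; lower signal means less secretion.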
Starred values were filed as active, the others as inactive; [ ] = remark or other dose. Unless noted, the call rests on the fitted dose curve; in most records, active means well fitted curve in the direction sought with a large enough effect; inconclusive means small, poorly fitted or top-dose-only effect, or another doubt; inactive means no such curve, though single readings can be large; an effect the other way counts as inactive or inconclusive.

How did Cc1ccc(S(=O)(=O)N2CCN(c3nc(-c4ccccc4)nc4ccccc34)CC2)cc1 do in these assays?
DT40 TDP1 no CPT: -16.2%; DT40 TDP1 CPT: 6.8%; TGFb inhibitor: 8.8%; HepG2 tox: 4.8%

How did CC1(C)CN(CCc2ccccc2)C(=O)[C@H]1CC(=O)Nc1ccccc1 do in these assays?
DT40 TDP1 no CPT: -9.5%; DT40 TDP1 CPT: -23.8%; TGFb inhibitor: 7.8%; HepG2 tox: -29.6%; IL-1B inflam inh: 3.1

How did CCOC(=O)N1CCN(S(=O)(=O)c2ccc(C(=O)N(CCN(CC)CC)c3nc4ccc(C)cc4s3)cc2)CC1 do in these assays?
S-ASM inh: -4.6%; DT40 TDP1 no CPT: inconclusive; DT40 TDP1 CPT: inconclusive; TGFb inhibitor: 13.8%; HepG2 tox: -7.2%; IL-1B inflam inh: inactive

What do the screens show for `COc1ccccc1NC(=O)N1CCc2[nH]c3ccc(Cl)cc3c2C1`?
S-ASM inh: -17.5%; DT40 TDP1 no CPT: inconclusive; DT40 TDP1 CPT: 20.6µM*; TGFb inhibitor: -2.0%; HepG2 tox: -5.4%

How did CCOC(=O)c1nc(Nc2cccc(C)c2)c2ccccc2n1 do in these assays?
S-ASM inh: 0.5%; DT40 TDP1 no CPT: 11.6µM*; DT40 TDP1 CPT: 23.1µM*; TGFb inhibitor: -2.2%; HepG2 tox: -19.2%; IL-1B inflam inh: -15.2

How did COc1cc2c(cc1OC)C(C(=O)Nc1cc(OC)c(OC)c(OC)c1)C(c1cccnc1)N(C)C2=O (stereo unspecified) do in these assays?
S-ASM inh: -1.9%; DT40 TDP1 no CPT: 10.0%; DT40 TDP1 CPT: -2.5%; TGFb inhibitor: 5.7%; HepG2 tox: -6.9%; IL-1B inflam inh: 29.3

What do the screens show for `Cc1sc2ncnc(N/N=C/c3ccc(O)cc3)c2c1C`?
S-ASM inh: -3.1%; DT40 TDP1 no CPT: inconclusive; DT40 TDP1 CPT: inconclusive; TGFb inhibitor: -28.4%; HepG2 tox: -4.2%; IL-1B inflam inh: -11.9

What do the screens show for `O=S(=O)(c1ccc(S(=O)(=O)N2CCN(C/C=C/c3ccccc3)CC2)cc1)N1CCCC1`?
S-ASM inh: -0.6%; DT40 TDP1 no CPT: 11.6µM*; DT40 TDP1 CPT: inconclusive; TGFb inhibitor: -4.3%; HepG2 tox: -24.1%; IL-1B inflam inh: 12.5

How did CCOc1ccccc1NC(=O)CSC1=Nc2ccccc2C2=NC(CC(=O)NCc3ccc4c(c3)OCO4)C(=O)N12 (stereo unspecified) do in these assays?
DT40 TDP1 no CPT: 23.1µM*; DT40 TDP1 CPT: inconclusive; TGFb inhibitor: inconclusive; HepG2 tox: -8.7%

What do the screens show for `CC(C)(C)n1nc2c(c1NC(=O)c1ccc(Cl)c([N+](=O)[O-])c1)CS(=O)(=O)C2`?
S-ASM inh: -0.5%; DT40 TDP1 no CPT: 0.7%; DT40 TDP1 CPT: -26.1%; TGFb inhibitor: -12.1%; HepG2 tox: -3.5%; IL-1B inflam inh: -97.5*

How did O=C(O)[C@H](Cc1ccccc1)NC(=O)N1CCN(c2ccc(F)cc2)CC1 do in these assays?
S-ASM inh: 8.6%; DT40 TDP1 no CPT: -7.0%; DT40 TDP1 CPT: 7.0%; TGFb inhibitor: 22.4%; HepG2 tox: 0.1%; IL-1B inflam inh: -2.0

How did CCN(CC)S(=O)(=O)c1ccc2oc(SCC(=O)NC3CC3)nc2c1 do in these assays?
DT40 TDP1 no CPT: -11.1%; DT40 TDP1 CPT: -23.9%; TGFb inhibitor: inconclusive; HepG2 tox: -15.0%; IL-1B inflam inh: 27.3

Results for CCOc1ccc(NC(=O)c2cnn3c2NC(c2cccc(OC)c2)=CC3c2ccccc2)cc1 (stereo unspecified) ?
DT40 TDP1 no CPT: 20.6µM*; DT40 TDP1 CPT: 20.6µM*; TGFb inhibitor: 0.7%; HepG2 tox: -0.1%

Results for O=C(NC(=S)Nc1ccc(S(=O)(=O)N2CCCCCC2)cc1)c1cccs1 ?
S-ASM inh: -4.6%; DT40 TDP1 no CPT: 20.6µM*; DT40 TDP1 CPT: inconclusive; TGFb inhibitor: 2.1%; HepG2 tox: -4.8%; IL-1B inflam inh: 20.3

Results for CSCCC(NC(=O)c1ccco1)C(=O)NCC(c1ccccc1)N(C)C (stereo unspecified) ?
S-ASM inh: 2.8%; DT40 TDP1 no CPT: 2.1%; DT40 TDP1 CPT: 9.0%; TGFb inhibitor: 2.2%; HepG2 tox: 3.7%; IL-1B inflam inh: 0.0

What do the screens show for `CC(=O)N1CCc2cc(S(=O)(=O)N3c4ccccc4CC3C)ccc21` (stereo unspecified)?
S-ASM inh: -2.0%; DT40 TDP1 no CPT: 13µM*; DT40 TDP1 CPT: 11.6µM*; TGFb inhibitor: -17.4%; HepG2 tox: 3.1%; IL-1B inflam inh: 0.0

How did Cc1noc(C)c1COc1ccc(C(=O)N2CCCC(C(N)=O)C2)cc1 (stereo unspecified) do in these assays?
S-ASM inh: 4.9%; DT40 TDP1 no CPT: 8.7%; DT40 TDP1 CPT: -1.0%; TGFb inhibitor: 13.7%; HepG2 tox: 24.3%; IL-1B inflam inh: inconclusive

What do the screens show for `O=C(CCc1ccccc1)NCc1ccc2c(c1)CCN2C(=O)c1ccc(Cl)cc1`?
DT40 TDP1 no CPT: -3.8%; DT40 TDP1 CPT: -10.7%; TGFb inhibitor: -3.8%; HepG2 tox: -1.3%

How did O=C(Nc1c2c(nc3ccccc13)CCCC2)c1ccccc1F do in these assays?
S-ASM inh: 2.3%; DT40 TDP1 no CPT: inconclusive; DT40 TDP1 CPT: -24.4%; TGFb inhibitor: inconclusive; HepG2 tox: -46.6%; IL-1B inflam inh: 2.0

What do the screens show for `CN(C)c1ccc(/C=C/c2cc3ccccc3cn2)cc1`?
DT40 TDP1 no CPT: 0.447µM*; DT40 TDP1 CPT: 0.447µM*; TGFb inhibitor: 11.2µM*; HepG2 tox: -45.0%

What do the screens show for `CCOC(=O)c1cc(S(=O)(=O)N2CCN(Cc3ccccc3)CC2)cn1C`?
S-ASM inh: 0.9%; DT40 TDP1 no CPT: inconclusive; DT40 TDP1 CPT: inconclusive; TGFb inhibitor: -13.3%; HepG2 tox: -46.8%; IL-1B inflam inh: -6.6

What do the screens show for `O=C(Nc1ccccc1)c1cc([N+](=O)[O-])ccc1N1CCCCC1`?
S-ASM inh: -10.4%; DT40 TDP1 no CPT: inconclusive; DT40 TDP1 CPT: inconclusive; TGFb inhibitor: 3.3%; HepG2 tox: 3.5%; IL-1B inflam inh: 45.1
